The text below walks through data of PubChem BioAssay (NCATS).

Results filed as inconclusive are left out. Values without a mark were called inactive. The call rests on the fitted dose curve; in most records, active means well fitted inhibition curve with a large enough effect; inconclusive means small, poorly fitted or top-dose-only effect; inactive means flat fitted curve, though single readings scatter.

This test addresses Aldehyde dehydrogenase, mitochondrial (Homo sapiens) (UniProt P05091). The experiment in a line: qHTS for Inhibitors of the Aldehyde Dehydrogenase Family (ALDH2) Primary screen (AID 2061308).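 Further: plate controls were vehicle for no effect and reference inhibitor for full effect; nearly all actives have a fitted effect of over 55% in size.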 Particulars: ALDH2 enzyme inhibition qHTS, 1536-well; series mostly up to 56 µM; activity change, negative = inhibition: at the top concentration. In general terms: In qHTS, concentration-response curves come from the screen itself.
As to `CO[C@H]1[C@H](O)[C@H](O[C@H]2CC[C@]3(C)C4CC[C@]5(C)[C@H](C6=CC(=O)OC6)CC[C@]5(O)C4CC[C@@H]3C2)O[C@@H](C)[C@@H]1O` (some centres undefined), the “activity change, negative = inhibition” value is -9.26% [at 28 µM].

As to `O=C1CCCC2=C1C(c1[nH]ncc1Cl)N=C(Nc1nc3ccc(F)cc3o1)N2` (centres undefined), the “activity change, negative = inhibition” value is -4.1%.

As to `C[C@@H]1[C@H](O)[C@@H](C)/C=C/C=C/CC/C=C/C=C/C=C/C=C/[C@H](O[C@H]2O[C@@H](C)[C@H](O)[C@@H](N)[C@H]2O)C[C@@H]2O[C@](O)(C[C@@H](O)[C@H](O)CC[C@@H](O)C[C@@H](O)C[C@@H](O)CC(=O)O[C@H]1C)C[C@H](O)[C@H]2C(=O)O`, the “activity change, negative = inhibition” value is -9.79% [at 28 µM].

Turning to `CCOc1ccc(CCNC(=O)c2ccccc2)cc1OCC`, the “activity change, negative = inhibition” value was 5.85%.

As to `C[C@@H]1O[C@@H](O[C@H]2CC[C@@]3(C)C(CC[C@@H]4C3CC[C@]3(C)[C@@H](C5=CC(=O)OC5)CC[C@]43O)C2)[C@H](O[C@@H]2O[C@H](CO)[C@@H](O)[C@H](O)[C@H]2O)[C@H](O)[C@H]1O` (some centres undefined), the “activity change, negative = inhibition” value is -0.0504% [at 16.9 µM].

In the case of `CC(=O)O[C@H]1C[C@]2(O)[C@@H]3CC[C@@H]4C[C@@H](O)CC[C@]4(C)[C@H]3CC[C@]2(C)[C@H]1c1ccc(=O)oc1`, the “activity change, negative = inhibition” value was 0.264%.

As to `COc1cccc(CNc2ccc(S(=O)(=O)Nc3ccc4ccccc4c3)cc2)c1O`, the “activity change, negative = inhibition” value is 2.05%.

On to `C=C(C)[C@@H]1[C@H]2OC(=O)[C@H]1[C@]1(O)C[C@H]3O[C@]34C(=O)O[C@H]2[C@]14C`, for which the “activity change, negative = inhibition” value was 0.333%.

Consider `CO[C@H]1C[C@H](O[C@H]2CC[C@]3(CO)[C@H]4CC[C@]5(C)[C@@H](C6=CC(=O)OC6)CC[C@]5(O)[C@@H]4CC[C@]3(O)C2)O[C@H](C)[C@H]1O`, for which the “activity change, negative = inhibition” value was 2.24% [at 28 µM].
